# Measurements published in PubChem BioAssay (EPA / NIEHS).
# Inconclusive results are not listed. The source made the active and inactive calls. The calls were made as follows, unless noted: active = hit-call score of the fitted dose curve at least 0.9, where 1 is the maximum; inactive = score below 0.9.
# Key:
# [1] = CCTE_Shafer_MEA_dev_firing_rate_mean: CCTE's Neural Network Formation Assay for Mean Firing Rate, Shafer Lab (AID 2284031)
# Method in brief: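 Extracellular spike frequency, AUC over DIV 5–12 recordings, in rat cortical neuron MEA cultures dosed from plating; loss direction vs DMSO.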
# [2] = CCTE_Shafer_MEA_dev_active_electrodes_number: CCTE's Neural Network Formation Assay for Number of Active Electrodes, Shafer Lab (AID 2284040; active = hit-call score of the fitted dose curve at least 0.9, where 1 is the maximum;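 also: potency for loss of active electrodes versus DMSO so lower counts are hits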)
# Method in brief: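 Developing rat cortical networks on MEAs, exposed DIV 0–12. Value is the AUC of active-electrode counts (≥5 spikes/min) from days 5, 7, 9, 12, relative to DMSO.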
# [3] = CCTE_Shafer_MEA_dev_burst_rate: CCTE's Neural Network Formation Assay for Burst Rate, Shafer Lab (AID 2284042)
# Method in brief: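 Rat primary cortical cultures on PEI/laminin MEA; compound from plating, re-dosed at DIV 5, 9 media change. Single-electrode bursts/recording length, well mean of active electrodes; AUC over DIV 5–12 recordings; loss-of-signal vs DMSO.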
# [4] = CCTE_Shafer_MEA_dev_bursting_electrodes_number: CCTE's Neural Network Formation Assay for Number of Bursting Electrodes, Shafer Lab (AID 2284043; active = hit-call score of the fitted dose curve at least 0.9, where 1 is the maximum;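 also: potency is for loss of bursting electrodes relative to DMSO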)
# Method in brief: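 Number of electrodes reaching ≥1 burst every 2 min was recorded at DIV 5, 7, 9 and 12 and collapsed as trapezoidal area under the curve. Cultures were rat cortical neurons on MEA plates, dosed continuously from plating with medium and treatment refreshed on DIV 5 and 9.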
# [5] = CCTE_Shafer_MEA_dev_burst_duration_mean: CCTE's Neural Network Formation Assay for Mean Burst Duration, Shafer Lab (AID 2284045)
# Method in brief: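 Mean single-electrode burst duration (first to last spike), averaged over bursting electrodes per well, then integrated as area-under-curve across recordings at days 5, 7, 9 and 12. Rat cortical cultures on MEAs, compound present from plating, refreshed at feeds.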
# [6] = CCTE_Shafer_MEA_dev_inter_network_spike_interval_mean: CCTE's Neural Network Formation Assay for Mean Inter-network Spike Interval, Shafer Lab (AID 2284047)
# Method in brief: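 Primary rat cortical neurons on PEI-coated 48-well MEAs (16 electrodes/well) were exposed from plating day 0 to DIV 12, with dosing renewed at DIV 5 and 9. Recordings at DIV 5, 7, 9, 12 were collapsed by trapezoidal AUC, loss-of-signal fit vs DMSO.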
# [7] = CCTE_Shafer_MEA_dev_network_spike_number: CCTE's Neural Network Formation Assay for Number of Network Spikes, Shafer Lab (AID 2284048);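 also: synchronized bursts across electrodes counted on days 5 7 9 12 and integrated as AUC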
# Method in brief: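 Number of network spikes (coordinated firing across electrodes) recorded on days 5, 7, 9 and 12 and summarised as area under the curve. Rat cortical cultures on MEA, continuous compound exposure with full medium/treatment exchange at DIV 5 and 9.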
# [8] = CCTE_Shafer_MEA_dev_network_spike_peak: CCTE's Neural Network Formation Assay for Mean Number of Electrodes in Network Spike, Shafer Lab (AID 2284049);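 also: fitted for loss of signal meaning fewer electrodes in network spikes than DMSO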
# Method in brief: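 Rat cortical primary culture, 1.5 x 10^5 cells/well, 48-well MEA (16 electrodes/well). Dosing day 0 through DIV 12, full media/compound exchange DIV 5, 9. AxIS adaptive spike detection; AUC over days 5/7/9/12; loss-of-signal vs DMSO.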
# [9] = CCTE_Shafer_MEA_dev_spike_duration_mean: CCTE's Neural Network Formation Assay for Mean Spike Duration, Shafer Lab (AID 2284051);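 also: mean network spike duration pooled as area under curve over DIV 5 to 12 recordings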
# Method in brief: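 Rat cortical primary cultures, 48-well MEA (16 electrodes/well); compound from plating, renewed DIV 5, 9. Network spike duration (AxIS adaptive detector) recorded DIV 5/7/9/12, combined as trapezoidal AUC; loss direction vs DMSO.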
# [10] = CCTE_Shafer_MEA_dev_network_spike_duration_std: CCTE's Neural Network Formation Assay for Standard Deviation of Network Spike Duration, Shafer Lab (AID 2284052);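 also: hits are decreases in network spike duration SD versus DMSO vehicle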
# Method in brief: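 Rat cortical cultures, 1.5 x 10^5 cells/well, exposed continuously from plating to DIV 12 with media/compound renewal at DIV 5, 9. Spontaneous activity recorded DIV 5/7/9/12, AxIS adaptive spike detector; AUC across days; negative direction vs DMSO.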
# [11] = CCTE_Shafer_MEA_dev_per_network_spike_spike_number_mean: CCTE's Neural Network Formation Assay for Mean Number of Spikes in a Network Spike, Shafer Lab (AID 2284053)
# Method in brief: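 Rat cortical primary cultures on 48-well MEA; compound from day 0, re-dosed with full media change DIV 5, 9. Recorded DIV 5, 7, 9, 12; spikes in 0.05 s window at network-spike peak ÷ total network spikes; AUC; loss vs DMSO.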
# [12] = CCTE_Shafer_MEA_dev_per_network_spike_spike_percent: CCTE's Neural Network Formation Assay for Percent of Spikes in a Network Spike, Shafer Lab (AID 2284054)
# Method in brief: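 Metric: fraction of spikes falling in a 0.05 s window at network-spike peaks. Recordings were made on days 5, 7, 9 and 12 and collapsed by trapezoidal AUC. Cultures were rat cortical neurons on MEA plates, dosed continuously from plating, re-dosed at media changes.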
# [13] = UKN5_HCS_SBAD2_cell_viability: Viability Assessment in the University of Konstanz (UKN) Leist Lab Neurite Outgrowth Assay in human iPSC-derived immature Dorsal Root Ganglia Neurons (UKN5) (AID 2284056)
# Method in brief: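 iPSC-derived immature peripheral neurons (SBAD2) seeded on Matrigel with CHIR99021, SU5402 and DAPT, dosed 1 h later for 24 h. Viability from Hoechst H-33342 and calcein-AM live staining, high-content imaging; bidirectional fit versus DMSO.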
# [14] = CCTE_Shafer_MEA_dev_LDH: CCTE's Lactate Dehydrogenase Assay for Cytotoxicity in the Neural Network Formation Assay, Shafer Lab (AID 2284068; active = hit-call score of the fitted dose curve at least 0.9, where 1 is the maximum;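 also: exposure for twelve days from plating with re-dosing on DIV 5 and 9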)
# Method in brief: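 Rat cortical primary neurons, MEA culture; dosing day 0–12, full medium plus compound exchange DIV 5, 9. Read-out: LDH enzyme activity, spectrophotometric. DMSO = negative control/baseline; signal loss → cytotoxicity.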
# [15] = UKN5_HCS_SBAD2_neurite_outgrowth: University of Konstanz (UKN) Leist Lab Neurite Outgrowth Assay in human iPSC-derived immature Dorsal Root Ganglia Neurons (UKN5) (AID 2284070); details: actives raise or lower the signal
# Method in brief: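 Neurite outgrowth is quantified as calcein-AM-labelled neurite area in human iPSC-derived peripheral neurons treated for 24 h, starting 1 h after plating in medium with CHIR99021 (1.5 uM), SU5402 (5 uM) and DAPT (5 uM).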
# [16] = CCTE_Shafer_MEA_dev_AB: CCTE's Alamar Blue Assay for Cytotoxicity in the Neural Network Formation Assay, Shafer Lab (AID 2284083; active = hit-call score of the fitted dose curve at least 0.9, where 1 is the maximum;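 also: resazurin reduction fluorescence as viability of cultured neurons; twelve days of exposure from plating with re-dosing on DIV 5 and 9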)
# Method in brief: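 Rat cortical primary cultures, 1.5 x 10^5 cells/well on MEA; continuous compound exposure over 12 days of network development, re-dosed with full medium change DIV 5 and 9. Alamar Blue fluorescence; loss of signal = cytotoxicity vs DMSO baseline.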
# [17] = CCTE_Shafer_MEA_dev_mutual_information_norm: CCTE's Neural Network Formation Assay for Mutual Information Normalization, Shafer Lab (AID 2284091)
# Method in brief: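 Shared information across electrodes, tracked on days 5, 7, 9 and 12 of network development and collapsed as trapezoidal area under the curve. Rat cortical cultures were treated continuously from plating, with treatment renewed at feeds on DIV 5 and 9; DMSO baseline, negative-direction fit.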
structure (smiles),measurement,setting,value
C[n+]1ccc(-c2ccccc2)cc1,outcome,[1],inactive
same,AC50,[2],4.33 µM (active)
same,outcome,[3],inactive
same,AC50,[4],4.7 µM (active)
same,outcome,[5],inactive
same,outcome,[6],inactive
same,outcome,[7],inactive
same,AC50,[8],6.52 µM (active)
same,outcome,[9],inactive
same,outcome,[10],inactive
same,outcome,[11],inactive
same,outcome,[12],inactive
same,outcome,[13],inactive
same,AC50,[14],4.7 µM (active)
same,outcome,[15],inactive
same,outcome,[16],inactive
same,outcome,[17],inactive
